# Laboratory results: PubChem BioAssay AID1851 (National Center for Advancing Translational Sciences (NCATS), 2009)
# Several values for one entry are separate records, joined by “and”; a condition that tells them apart may be missing. Identical values can stand only once. In all, about 16,000 compounds went through this assay and about 2,600 (16%) were called active. Another 20% or so got no clear call; they are omitted. Calls follow the shape of the dose curve; as a rule, active = well fitted curve in the direction sought with a large enough effect; inconclusive = small, poorly fitted or top-dose-only effect, or effect the other way; inactive = no such curve, though single readings can be large or run the other way. These entries were drawn from the full list. More than one record can exist for a structure, and the calls need not agree.
# Target: Cytochrome P450 2D6 (Homo sapiens) (UniProt P10635)
# Assay: Cytochrome panel assay with activity outcomes
# Conditions: recombinant CYP, pro-luciferin dealkylation, luminescence, p450-cyp2d6; series mostly up to 57.1 µM; activity, negative = inhibition: at the top concentration
# % is scaled to controls: 0 for no effect and ±100 for the full control effect.
# Sequence of Cytochrome P450 2D6 (Homo sapiens) (P10635 whole entry, looked up): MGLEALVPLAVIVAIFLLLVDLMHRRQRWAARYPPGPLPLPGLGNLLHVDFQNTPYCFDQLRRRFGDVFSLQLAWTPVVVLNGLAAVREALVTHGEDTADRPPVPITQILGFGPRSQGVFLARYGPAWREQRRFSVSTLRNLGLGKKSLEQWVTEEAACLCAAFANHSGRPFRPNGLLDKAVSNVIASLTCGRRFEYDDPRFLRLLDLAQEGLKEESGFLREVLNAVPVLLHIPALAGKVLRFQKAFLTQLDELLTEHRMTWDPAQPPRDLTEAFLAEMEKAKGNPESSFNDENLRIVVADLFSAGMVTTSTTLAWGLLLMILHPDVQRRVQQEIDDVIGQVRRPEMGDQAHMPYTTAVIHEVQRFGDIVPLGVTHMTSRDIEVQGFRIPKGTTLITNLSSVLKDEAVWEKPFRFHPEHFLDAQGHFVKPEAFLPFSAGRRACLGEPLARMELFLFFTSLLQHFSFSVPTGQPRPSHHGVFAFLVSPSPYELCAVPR
Compound,"activity, negative = inhibition",AC50
N#Cc1cccc(NC(=O)N2CC[C@@]3(CCCN(C(=O)c4ccncc4)C3)C2)c1,4.68% (inactive),
CSc1nsc(/C=C/Nc2ccc(Cl)cc2)c1C#N,-20.6% (inactive),
CC1(C)O[C@H]2[C@@H](c3[nH]nc4c(=O)[nH]c(=O)[nH]c34)OC[C@H]2O1,17% [at 11.4 µM] (inactive),
CC(O)(CS(=O)(=O)Cc1ccccc1Cl)C(=O)Nc1cccc(C(F)(F)F)c1 (stereo not drawn),-19.7% (inactive),
CCOC(=O)C(C(=O)NCc1ccc(C)cc1)c1ncc(C(F)(F)F)cc1Cl (stereo not drawn),-3.02% (inactive),
O=C(Nc1ccn(Cc2ccccc2F)n1)c1ccc(COc2cc(Cl)ccc2Cl)o1,,inactive
Cc1ccc(NC(=O)N(Cc2ccco2)C(C)c2ccco2)cc1C (stereo not drawn),-5.98% (inactive),
COc1ncc2nc(-c3cc(F)cc(F)c3)c(=O)n(CCC#N)c2n1,-10.6% (inactive),
COCCNc1ncnc2ccc(-c3ccoc3)cc12,0.232% (inactive),
COC(=O)CSC1=C(C#N)C(c2cccc(F)c2)CC(=O)N1 (stereo not drawn),-27.1% (inactive),
CC(=O)OC[C@H]1O[C@@H](O/N=C(\C)CCN2CCc3nc(-c4ccccc4)c(-c4ccccc4)cc3C2)[C@H](OC(C)=O)[C@@H](OC(C)=O)[C@H]1OC(C)=O,,3.16 µM (active)
COC(=O)[C@@H]1CC[C@H](C)[C@@H](c2ccc(C)cc2)N1C(=O)c1ccc(/C=N\OC[C@@H](O)[C@H]2O[C@H]3OC(C)(C)O[C@H]3[C@@H]2O)cc1,3.7% [at 11.4 µM] (inactive),
CC(=O)N1CCC2(CC1)CN(c1ccccn1)C2,-17.2% (inactive),
Clc1ccccc1-c1nccc(-n2ccnc2)n1,,7.94 µM (active)
NC(N)=N/N=C(/c1ccccc1)c1ccc(O)cc1O,,1.26 µM (active)
COc1ccc(C(=O)NC(=S)NC(C)(C)C)cc1Br,3.67% (inactive),
COc1cccc(NC(=O)C2c3cc(OC)c(OC)cc3C(=O)N(C)C2c2cccnc2)c1 (stereo not drawn),-22.7% (inactive),
O=C(O)/C=C\C(=O)Nc1cccc2c1-c1ccccc1C2=O,10.1% [at 11.4 µM] (inactive),
COc1cc2c(cc1OC)/C(=C/C(=O)N1CCOCC1)NC(C)(C)C2,,2.82 µM (active)
O=C(O)/C=C\c1ccc(Cn2ccnc2)cc1,0.822% [at 25.6 µM] (inactive),
O=[N+]([O-])c1cccc(-c2nc(-c3cccs3)c(-c3cccs3)[nH]2)c1,,15.8 µM (active)
CC(=O)Nc1ccc(NC(=O)CSc2ncnn2-c2ccccc2)cc1,-21.7% (inactive),
O=c1cc(CO)oc(CN2CCCC2)c1O,-7.9% (inactive),
Cc1cc(C(=O)OC2CCOC2=O)c2ccccc2n1 (stereo not drawn),-0.0965% (inactive),

Compound,"activity, negative = inhibition",AC50
COc1ccc(CCn2c3c(c(=O)[nH]c2=O)C(NC(=O)c2cccs2)(C(F)(F)F)C(=O)N3)cc1OC (stereo not drawn),1.98% (inactive),
COc1ccccc1CNC(=O)CCCn1c(=O)c2ccccc2n(CC(=O)NC2CCCC2)c1=O,-29.3% (inactive),
O=C(Nc1ccccc1Cl)c1ccn[nH]1,-6.64% (inactive),
COc1ccc2[nH]cc(CCNc3ccnc(-c4cccc(NS(C)(=O)=O)c4)n3)c2c1,,20 µM (active)
COc1ccc(CN2C(=O)c3ccccc3C(/C=N\OCc3ccc(F)cc3)C2=O)cc1 (stereo not drawn),-3.7% (inactive),
N#Cc1ccc(-c2ccccc2)nc1SCC(=O)c1cccc(Cl)c1,-11.5% (inactive),
O=C(NCC(c1cccs1)N1CCOCC1)c1ccco1 (stereo not drawn),-12.5% (inactive),
Cc1ccc(NC(=O)Nc2nc(-c3ccc(C)s3)cs2)cc1,-3.69% (inactive),
COC(=O)[C@@]1(Cc2ccc(OC)cc2)[C@H]2c3cc(C(=O)N(C)C)[nH]c3C[C@H]2CN1C(=O)c1ccccc1,-14.8% (inactive),
CCn1c(SCC(=O)Nc2sc3c(c2C#N)CCC(C(C)(C)C)C3)nnc1-c1ccco1 (stereo not drawn),-4.2% (inactive),
c1ccc(CNc2ncncc2-c2ccc3c(c2)OCO3)cc1,,12.6 µM (active)
O=C(O)c1ccccc1-c1ccccc1C(=O)Nc1ccc2c(c1)Cc1ccccc1-2,8.94% [at 11.4 µM] (inactive),
CC1CCC(NC(=O)CC(C)(C)Cc2nc3ccccc3c(=O)[nH]2)CC1 (stereo not drawn),-11.4% (inactive),
CCC(=O)NC(NC(=O)CC)C(Cl)Cl,6.76% (inactive),
CCNc1ncc2nc(-c3cn(C)c4ccccc34)c(=O)n(Cc3ccc(F)cc3)c2n1,-8.85% (inactive),
CCOC(=O)C1=C(C)N=C2c3ccccc3C(=O)C2C1c1ccc(C)cc1 (stereo not drawn),-2% (inactive),
Cn1ncc2c(Nc3cccc(C(=O)O)c3)ncnc21,-22% (inactive),
C[C@]12CC3CC(N)(C1)C[C@@](C)(C3)C2,,inactive and 316 nM (active)
O=C(Nc1ccc(Oc2ccccc2)cc1)C1CCN(c2c3c(nc4ncnn24)CCC3)CC1,,12.6 µM (active)
CC(C)/C(=N/[N+](C)(C)C)c1ccccc1,6.75% [at 11.4 µM] (inactive),
C#CCSc1nnc(-c2sc3ccccc3c2Cl)o1,1.41% (inactive),
COc1cc2cc(CN(CCCO)S(=O)(=O)c3ccccc3Cl)c(=O)[nH]c2cc1OC,5.86% (inactive),
COCC(=O)N1CCC2(CC1)CN(C(c1ccccc1)c1ccccc1)C2,,2.51 µM (active)
C=CCSc1nc2ccccc2c(=O)n1Cc1ccco1,-11.2% [at 11.4 µM] (inactive),
